Screening results deposited in PubChem by National Center for Advancing Translational Sciences (NCATS).
KB-V1 cytotox = KB-V1 MDR subline cytotoxicity; KB-V1 MDR cells viability, CellTiter-Glo, 72 h; AID 1347076; Potency, µM (titrated, usually from 46.1 µM), most hits filed as cytotoxic; 400,000 tested, 3.4% active; also: nearly all actives have a fitted effect of over 60% in size
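Luminescent ATP read-out (CellTiter-Glo, 10 min) measures survival of drug-selected KB-V1 MDR cells after 72 h, 37 degrees C compound exposure. Medium: phenol-red-free DMEM, 10% FBS. Values from fitted concentration-response curves.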
PINK1 modulator = changes PINK1 expression. PINK1 immunofluorescence, high-content cytometry, 24 h. Potency, µM (highest dose often 76.6 µM), usual class: activators. 410,000 tested, 0.2% active; active = well fitted activation curve with a large enough effect; inconclusive = small, poorly fitted or top-dose-only effect; cell line not stated here; also: nearly all actives have a fitted effect of over 65% in size
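Stable cell line, 250 cells/well, 12 h attachment; compounds pinned at 5 concentrations, 24 h; CCCP control. Fixed with nuclear dye, primary antibodies 12 h at 10 degrees C, secondary plus cell stain; laser-scanning cytometer read.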
SW480 rerep = DNA re-replication induction in SW480 cells | SW480 DNA re-replication, Hoechst DNA content imaging, 48 h | Potency, µM (titrated, usually from 46.1 µM), most hits filed as activators | 340,000 tested, 1.8% active; also: nearly all actives have a fitted effect of over 55% in size
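Quantitative HTS format with DMSO vehicle controls; 48 hr drug incubation at 37 C, then 40 min Hoechst staining and scanning imager measurement at 405 nm excitation.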
MCF10A rereplic = induces DNA re-replication in MCF 10a normal breast cells; AID 624296; MCF 10A DNA re-replication, Hoechst nuclear intensity, 48 h; Potency, µM (titrated, usually from 46.1 µM), usual class: activators; 350,000 tested, 2.9% active; also: nearly all actives have a fitted effect of over 50% in size
KB-3-1 cytotox = KB-3-1 parental cell cytotoxicity; Potency, µM (titrated, usually from 46.1 µM), usual class: cytotoxic; KB-3-1 viability, CellTiter-Glo ATP luminescence, 72 h; AID 1347075; 400,000 tested, 1.4% active; also: nearly all actives have a fitted effect of over 60% in size
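Viability of parental KB-3-1 cells, measured by CellTiter-Glo luminescence, followed a 72 h incubation at 37 °C with pinned compounds in phenol-red-free DMEM containing 10% FBS.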
TSG101-PTAP inh = blocks PTAP/TSG101 interaction to inhibit HIV-1 budding | Fluorescence polarization, FITC-PTAP peptide / Tsg101 binding | Q99816 | AID 493005 | Potency, µM (series often up to 115 µM), hits mostly inhibitors | 340,000 tested, under 10 active; active = well fitted inhibition curve with a large enough effect in the main read-out, with a control signal flat, not every such curve was filed as active; inconclusive = small, poorly fitted or top-dose-only effect, or effect the other way, or a change in a side signal; inactive = no such curve, though single readings can be large or run the other way
Target sequence (Q99816 whole entry, looked up): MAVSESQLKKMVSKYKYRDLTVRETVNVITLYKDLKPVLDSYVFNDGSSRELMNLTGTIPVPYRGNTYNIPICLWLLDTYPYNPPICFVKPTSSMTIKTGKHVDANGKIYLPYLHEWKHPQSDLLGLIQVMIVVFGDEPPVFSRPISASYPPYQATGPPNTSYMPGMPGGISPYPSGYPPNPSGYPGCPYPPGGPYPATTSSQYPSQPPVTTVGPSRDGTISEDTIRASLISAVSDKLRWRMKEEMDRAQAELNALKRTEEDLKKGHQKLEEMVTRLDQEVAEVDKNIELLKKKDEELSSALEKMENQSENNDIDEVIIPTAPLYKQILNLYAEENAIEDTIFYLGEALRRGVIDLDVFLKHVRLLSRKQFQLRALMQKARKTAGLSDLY
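Steps: Tsg101 binding domain dispensed (10 uM final), compounds pinned in DMSO, FITC-labeled PTAP-motif peptide added (50 nM final); after 20 min binding at room temperature, polarization measured.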
Numbers stand for hits. Rows were chosen to be rich in hits. Some 6.8% of all compounds tested hit in one or more screens of this group. Unless noted, calls follow the shape of the dose curve; as a rule, active = well fitted curve in the direction sought with a large enough effect; inconclusive = small, poorly fitted or top-dose-only effect, or another doubt; inactive = no such curve, though single readings can be large; an effect the other way counts as inactive or inconclusive.

How did COc1ccc(C)cc1N(C(=O)c1ccccc1)c1nc2ccccc2s1 do in these assays?
KB-V1 cytotox: inactive; PINK1 modulator: inactive; SW480 rerep: inactive; MCF10A rereplic: inactive; KB-3-1 cytotox: inactive; TSG101-PTAP inh: inactive

What do the screens show for `COc1ccccc1/C=N/NC(=O)CSc1cc(C)nc2ccccc12`?
KB-V1 cytotox: inactive; PINK1 modulator: inactive; SW480 rerep: inconclusive; MCF10A rereplic: 13µM; KB-3-1 cytotox: inconclusive; TSG101-PTAP inh: inactive

What do the screens show for `COc1ccc(NC(=S)Nc2ccc(Oc3ccccc3)cc2)cc1`?
KB-V1 cytotox: inactive; PINK1 modulator: inactive; SW480 rerep: inactive; MCF10A rereplic: inactive; KB-3-1 cytotox: inactive; TSG101-PTAP inh: inactive

What do the screens show for `COCCNC(=O)C1CCC(Cn2c(=S)[nH]c3ccccc3c2=O)CC1` (centres undefined)?
KB-V1 cytotox: inactive; PINK1 modulator: inactive; SW480 rerep: inactive; MCF10A rereplic: inactive; KB-3-1 cytotox: inactive; TSG101-PTAP inh: inactive

Results for CCOc1cc(Cn2c(-c3ccc(O)c(OCC)c3)nc3ccccc32)ccc1O ?
KB-V1 cytotox: inactive; PINK1 modulator: inactive; KB-3-1 cytotox: inactive

What do the screens show for `Cc1ccc[n+](CC(=O)/C=C2\N(C)c3ccccc3C2(C)C)c1`?
KB-V1 cytotox: inconclusive; PINK1 modulator: inactive; SW480 rerep: inactive; MCF10A rereplic: inactive; KB-3-1 cytotox: 7.3µM; TSG101-PTAP inh: inactive

What do the screens show for `COc1ccc(C)cc1S(=O)(=O)N(CC(=O)N1CCOCC1)Cc1ccccc1`?
KB-V1 cytotox: inconclusive; SW480 rerep: inactive; MCF10A rereplic: inactive; KB-3-1 cytotox: inactive; TSG101-PTAP inh: inactive

How did CNc1ccc(/C=C/C(=O)c2cccc3ccccc23)cc1[N+](=O)[O-] do in these assays?
KB-V1 cytotox: 15µM; PINK1 modulator: inactive; SW480 rerep: 16µM; MCF10A rereplic: inconclusive; KB-3-1 cytotox: inconclusive; TSG101-PTAP inh: inactive

What do the screens show for `CCOc1cc(CNc2ccc(N3CCCCC3)cc2)cc(Br)c1OCC(=O)NC(C)(C)C`?
KB-V1 cytotox: 15µM; PINK1 modulator: 14µM; SW480 rerep: inactive; MCF10A rereplic: inconclusive; KB-3-1 cytotox: inactive; TSG101-PTAP inh: inactive

What do the screens show for `FC(F)(F)c1ccccc1NC(=S)NN=C1CCCCCC1`?
KB-V1 cytotox: inconclusive; PINK1 modulator: inactive; SW480 rerep: 11.6µM; MCF10A rereplic: inconclusive; KB-3-1 cytotox: inconclusive; TSG101-PTAP inh: inactive

What do the screens show for `CC#Cc1cc2c(cc1O)CCC1C2CCC2(C)C(O)CCC12` (centres undefined)?
KB-V1 cytotox: inconclusive; PINK1 modulator: inactive; SW480 rerep: 9.2µM; MCF10A rereplic: 8.2µM; KB-3-1 cytotox: 2.6µM; TSG101-PTAP inh: inactive

Results for Cc1nc(-c2ccccn2)sc1C(=O)Nc1ccc(Cl)c(Cl)c1 ?
KB-V1 cytotox: 18.4µM; PINK1 modulator: inactive; SW480 rerep: inactive; MCF10A rereplic: inactive; KB-3-1 cytotox: inactive; TSG101-PTAP inh: inactive

What do the screens show for `Cc1ccc(S(=O)(=O)N/N=C/c2ccccc2O)cc1[N+](=O)[O-]`?
KB-V1 cytotox: inactive; PINK1 modulator: inactive; SW480 rerep: inactive; MCF10A rereplic: inactive; KB-3-1 cytotox: inactive; TSG101-PTAP inh: inactive

What do the screens show for `CCc1nc(C)cn1S(=O)(=O)c1ccc(Cl)c(Cl)c1OC`?
PINK1 modulator: inactive

How did Fc1ccc(-c2cc(-c3nc(-c4ccc(Cl)cc4)no3)[nH]n2)cc1 do in these assays?
KB-V1 cytotox: inactive; PINK1 modulator: inactive; KB-3-1 cytotox: inactive

How did CCOc1cc(/C=C2\C(=N)N3N=CSC3=NC2=O)ccc1OS(=O)(=O)c1ccccc1 do in these assays?
KB-V1 cytotox: inactive; PINK1 modulator: inactive; SW480 rerep: inactive; MCF10A rereplic: inactive; KB-3-1 cytotox: inactive; TSG101-PTAP inh: inactive

What do the screens show for `CCOc1ccc(-c2nc3c(C#N)c[nH]n3c2NC2CCCC2)cc1`?
KB-V1 cytotox: inactive; PINK1 modulator: inactive; KB-3-1 cytotox: inactive

What do the screens show for `CCN(CC(=O)NC(C)C)C(=O)C(CCSC)NC(=O)c1cccc(C)c1` (centres undefined)?
KB-V1 cytotox: 23.1µM; PINK1 modulator: inactive; SW480 rerep: inactive; MCF10A rereplic: inactive; KB-3-1 cytotox: inactive; TSG101-PTAP inh: inactive

Results for COc1cc(/C=C/C(=O)/C=C(O)/C=C/c2ccc(O)c(OC)c2)ccc1O ?
KB-V1 cytotox: inactive; PINK1 modulator: inconclusive; SW480 rerep: 29.9µM; MCF10A rereplic: 33.5µM; KB-3-1 cytotox: inconclusive; TSG101-PTAP inh: inconclusive

How did COc1ccc(Cl)cc1NC(=O)CN(C)CC(=O)Nc1ccccc1N1CCOCC1 do in these assays?
KB-V1 cytotox: inconclusive; PINK1 modulator: inactive; SW480 rerep: 5.2µM; MCF10A rereplic: inconclusive; KB-3-1 cytotox: inactive; TSG101-PTAP inh: inactive

How did Clc1ccc(-n2c(Cc3ccccc3)nnc2SCc2nc(-c3cccs3)no2)cc1 do in these assays?
KB-V1 cytotox: inconclusive; PINK1 modulator: inactive; KB-3-1 cytotox: inconclusive

What do the screens show for `COc1ccccc1/C=N/NC(=O)c1cccc(OC(F)(F)C(F)F)c1`?
KB-V1 cytotox: inactive; PINK1 modulator: inactive; SW480 rerep: inconclusive; MCF10A rereplic: inactive; KB-3-1 cytotox: inactive; TSG101-PTAP inh: inactive

Results for Cc1ccc(-c2csc3nc4c5ccccc5c(NCCCN(C)C)nn4c(=O)c23)cc1 ?
KB-V1 cytotox: inactive; PINK1 modulator: inactive; SW480 rerep: inconclusive; MCF10A rereplic: 18.4µM; KB-3-1 cytotox: inconclusive; TSG101-PTAP inh: inactive

Results for Cc1ccccc1Nc1scc(-c2ccc(Cl)cc2)[n+]1-c1ccccc1C ?
KB-V1 cytotox: inactive; PINK1 modulator: inactive; SW480 rerep: inactive; MCF10A rereplic: inconclusive; KB-3-1 cytotox: 9.2µM; TSG101-PTAP inh: inactive
